The values below come from article PMC12214610.

Chain of Heat shock cognate 71 kDa protein (P11142 whole entry): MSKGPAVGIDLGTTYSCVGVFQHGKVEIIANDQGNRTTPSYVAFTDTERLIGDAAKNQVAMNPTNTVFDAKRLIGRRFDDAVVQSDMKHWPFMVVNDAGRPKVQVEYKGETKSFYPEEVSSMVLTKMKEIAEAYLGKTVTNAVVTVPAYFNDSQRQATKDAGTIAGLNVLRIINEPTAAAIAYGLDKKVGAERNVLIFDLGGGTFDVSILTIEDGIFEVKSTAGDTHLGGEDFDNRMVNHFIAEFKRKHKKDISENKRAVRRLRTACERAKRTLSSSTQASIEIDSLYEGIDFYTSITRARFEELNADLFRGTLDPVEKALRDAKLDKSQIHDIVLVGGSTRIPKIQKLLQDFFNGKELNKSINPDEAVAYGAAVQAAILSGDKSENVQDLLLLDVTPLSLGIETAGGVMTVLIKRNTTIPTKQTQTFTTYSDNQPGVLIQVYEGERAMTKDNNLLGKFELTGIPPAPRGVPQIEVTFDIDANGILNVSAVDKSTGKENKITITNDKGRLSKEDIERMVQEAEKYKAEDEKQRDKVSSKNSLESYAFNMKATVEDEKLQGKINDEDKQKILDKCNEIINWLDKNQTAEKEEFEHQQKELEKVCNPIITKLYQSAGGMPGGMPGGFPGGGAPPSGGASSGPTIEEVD
Chain of Glyceraldehyde-3-phosphate dehydrogenase, P04406 (P04406 whole entry): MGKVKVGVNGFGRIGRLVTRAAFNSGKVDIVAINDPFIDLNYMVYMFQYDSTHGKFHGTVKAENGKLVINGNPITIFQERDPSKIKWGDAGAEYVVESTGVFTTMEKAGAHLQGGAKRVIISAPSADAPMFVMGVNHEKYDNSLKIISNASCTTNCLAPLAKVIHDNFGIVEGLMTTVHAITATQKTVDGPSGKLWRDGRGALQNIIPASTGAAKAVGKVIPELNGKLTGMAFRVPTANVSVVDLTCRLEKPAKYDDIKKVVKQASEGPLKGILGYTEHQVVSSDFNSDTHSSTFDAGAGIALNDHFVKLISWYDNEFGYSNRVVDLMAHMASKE

The assay addresses Heat shock cognate 71 kDa protein (UniProt P11142).
Consider Heat shock 70 kDa protein 4L, O95757, for which the “listed as a hit” value is “yes”. The value for “Glyceraldehyde-3-phosphate dehydrogenase, P04406” was “yes”; that for Thioredoxin, P10599 was “yes”.
